From PubChem BioAssay AID1159580 (chemical genetic matrix, 2015)
Several values for one entry are separate records, joined by “and”; a condition that tells them apart may be missing. Equal entries are not always repeated. Among all 5,500 compounds or so, about 2,000 (36%) were called active. Roughly 18% stayed inconclusive and do not appear here. Rule as the data show it: active = normalized growth mostly below about 0.91 (no sharp cut-off); inconclusive = no clear call, values can overlap the other calls; inactive = mostly above about 0.92. The list shows a part of the results.

Assay: chemical genetic growth profiling, strain panel (AID 1159580);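 also: tested at 20 µM; growth read once vehicle control cultures reached saturation at 30 °C; 1 = growth at the plate median or of vehicle wells; lower values mean less growth of the strain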
Conditions: S. cerevisiae deletion strains, growth OD

Measured: normalized growth

C[C@]12CCC3c4ccc(O)cc4CCC3C1CC[C@@H]2OC(=O)CCC1CCCC1 (some centres undefined)
inactive: locus YAL021C, strain ccr4, active compounds read low 1.03 | locus YAL026C, strain drs2, active compounds read low 0.997 | locus YAL030W, strain snc1, active compounds read low 1.01 | locus YBL061C, strain skt5, active compounds read low 1 | locus YBR009C, strain hhf1, active compounds read low 1 | locus YBR021W, strain FUR4, active compounds read low 1.02 | locus YBR023C, strain chs3, active compounds read low 1.03 | locus YBR171W, strain sec66, active compounds read low 1.02 | locus YBR229C, strain ROT2, active compounds read low 0.961 | locus YBR231C, strain swc5, active compounds read low 0.98 | locus YBR279W, strain paf1, active compounds read low 1 | locus YCL011C, strain gbp2, active compounds read low 1.02 | locus YCL016C, strain dcc1, active compounds read low 1.03 | locus YCL029C, strain bik1, active compounds read low 1 | locus YCL061C, strain MRC1, active compounds read low 1.01 | locus YCL069W, strain vba3, active compounds read low 1.01 | locus YCR088W, strain abp1, active compounds read low 1.01 | locus YDL005C, strain med2, active compounds read low 1.01 | locus YDL035C, strain GPR1, active compounds read low 0.959 | locus YDL040C, strain nat1, active compounds read low 0.997 | locus YDL074C, strain BRE1, active compounds read low 0.97 | locus YDL101C, strain DUN1, active compounds read low 0.985 | locus YDL185W, strain tfp1, active compounds read low 0.975 | locus YDL192W, strain arf1, active compounds read low 1 | locus YDR001C, strain nth1, active compounds read low 1 | locus YDR069C, strain doa4, active compounds read low 0.989 | locus YDR101C, strain arx1, active compounds read low 0.959 | locus YDR137W, strain rgp1, active compounds read low 1.03 | locus YDR150W, strain NUM1, active compounds read low 0.985 | locus YDR159W, strain sac3, active compounds read low 0.982 | locus YDR162C, strain NBP2, active compounds read low 0.944 | locus YDR195W, strain ref2 1 | locus YDR297W, strain sur2, active compounds read low 1.01 | locus YDR318W, strain mcm21, active compounds read low 1 | locus YDR334W, strain swr1, active compounds read low 1.01 | locus YDR335W, strain msn5, active compounds read low 1.02 | locus YDR388W, active compounds read low 0.991 | locus YDR392W, strain spt3, active compounds read low 0.944 | locus YDR502C, strain sam2, active compounds read low 0.994 | locus YEL003W, strain gim4, active compounds read low 0.988 | locus YEL037C, strain rad23, active compounds read low 0.992 | locus YEL061C, strain CIN8 (second series), active compounds read low 1.01 | locus YEL061C, strain CIN8, active compounds read low 0.989 | locus YER015W, strain faa2, active compounds read low 1 | locus YER016W, strain bim1, active compounds read low 1.01 | locus YER110C, active compounds read low 1.01 | locus YER111C, strain swi4, active compounds read low 1.01 | locus YER155C, strain BEM2 (second series), active compounds read low 1.01 | locus YER155C, strain BEM2, active compounds read low 1 | locus YER167W, strain BCK2, active compounds read low 1.01 | locus YFR010W, strain ubp6, active compounds read low 1.01 | locus YGL078C, strain dbp3, active compounds read low 0.998 | locus YGL086W, strain mad1, active compounds read low 0.994 | locus YGL167C, strain pmr1, active compounds read low 1.01 | locus YGL173C, strain kem1, active compounds read low 1.02 | locus YGL227W, strain vid30, active compounds read low 1.03 | locus YGL240W, strain doc1, active compounds read low 1.05 | locus YGL248W, strain PDE1, active compounds read low 0.99 | locus YGL253W, strain hxk2, active compounds read low 1.01 | locus YGR135W, strain pre9, active compounds read low 1.07 | locus YGR229C, strain SMI1, active compounds read low 0.982 | locus YGR252W, strain gcn5, active compounds read low 1.16 | locus YHR013C, strain ard1, active compounds read low 1.03 | locus YHR027C, strain rpn1, active compounds read low 0.995 | locus YHR030C, strain SLT2, active compounds read low 0.99 and 1.03 | locus YHR079C, strain IRE1 (second series), active compounds read low 0.996 | locus YHR079C, strain IRE1, active compounds read low 1.04 | locus YHR094C, strain hxt1, active compounds read low 0.997 | locus YHR129C, strain ARP1, active compounds read low 0.992 | locus YHR142W, strain chs7, active compounds read low 1.05 | locus YHR200W, strain rpn10, active compounds read low 0.998 | locus YIL066C, strain RNR3, active compounds read low 0.977 | locus YIL073C, strain SPO22, active compounds read low 0.989 | locus YIL125W, strain kgd1, active compounds read low 0.989 | locus YIR030C, strain dcg1, active compounds read low 1.01 | locus YJL092W, strain hpr5, active compounds read low 1.01 | locus YJL095W, strain BCK1 (second series), active compounds read low 1.01 | locus YJL095W, strain BCK1, active compounds read low 1.01 | locus YJL115W, strain asf1, active compounds read low 1.01 | locus YJL129C, strain trk1, active compounds read low 1.03 | locus YJL134W, strain LCB3, active compounds read low 0.979 | locus YJL154C, strain vps35, active compounds read low 1.01 | locus YJL164C, strain tpk1, active compounds read low 0.996 | locus YJL166W, strain qcr8, active compounds read low 1.02 | locus YJL168C, strain set2, active compounds read low 0.995 | locus YJL187C, strain SWE1 (second series), active compounds read low 0.976 | locus YJL187C, strain SWE1, active compounds read low 1.01 | locus YJR043C, strain POL32, active compounds read low 0.967 | locus YJR066W, strain TOR1, active compounds read low 0.929
